This is an account of results in ChEMBL document CHEMBL4513135, “CO-ADD screening of IQOG CSIS (Spain) compounds”.

Measured potencies and affinities stand elsewhere.

The test system of this experiment is Klebsiella pneumoniae. As to conditions: Concentration 32 ug.mL-1; ASSAY_TEST Inhibition of Bacterial Growth; detection method Absorption (OD600); MEDIA CAMHB; plate type 384well; NBS; CORNING #3640; time 18 hr.
In the case of `CCOc1nc(N)c(C#N)c(-c2ccccc2)c1C#N`, the Inhibition (as a rule, the relative decrease from the control value, in per cent) is recorded as 4.68%.
Then `C#CCN1CCc2nc3nc(N4CCCC4)c(C#N)cc3c(N)c2C1`, with 10.68%; and `O=C(N/N=C/c1c[nH]c2ccccc12)c1ccco1`, with 12.93%; and `CC(=O)Oc1ccc(C=C2N=C(c3ccccc3)OC2=O)cc1`, with -12.75%.
Then `CC(C)CC(C)NNC(=O)c1cc2ccccc2[nH]1` (stereo not given), with -2.7%.
On to `COc1ccc2cc(C3C4=C(CC(C)(C)CC4=O)Oc4nc5c(c(N)c43)CCCCC5)c(Cl)nc2c1` (stereo not given), for which the Inhibition turned out to be 4.86%.
Then `N#Cc1c(N)nc(N2CCOCC2)c(C#N)c1-c1ccccc1`, with 3.68%.
As for `CC#CCN(Cc1ccccc1)c1nc(N)c(C#N)cc1C#N`, the Inhibition was -9.03%.
On to `CC1=N/C(=C(\C)c2ccccc2)C(=O)O1`, for which the Inhibition is listed as -1.65%.
Then `COc1cccc(C2C(C#N)=C(N)Oc3ccc4ccccc4c32)c1` (stereo not given), with 12.24%; and `COc1ccc(C2c3ccc4ccccc4c3OC(=NBr)C2(Br)C#N)cc1` (stereo not given), with 6.43%; and `ClCCC1CCN(Cc2ccccc2)CC1`, with 14.5%.
As to `CCCC(C)NNC(=O)Cc1c[nH]c2ccccc12` (stereo not given), the Inhibition is listed as 6.53%.
Regarding `COC(=O)C1CCN(Cc2ccccc2)CC1`, the Inhibition worked out at 4.25%.
As for `CCOC(=O)c1c(C)nc(NC2CCN(Cc3ccccc3)CC2)c(C#N)c1-c1ccccc1`, the Inhibition amounted to 11.42%.
On to `O=C1OC(c2ccc([N+](=O)[O-])cc2)=NC1=Cc1ccccc1`, for which the Inhibition is 6.09%.
Then `COc1ccc2cc(C=O)c(Cl)nc2c1`, with 1.14%; and `COc1ccc(CNNC(=O)c2cc3ccccc3[nH]2)cc1`, with -6.62%.
Then `C#CCN(C)Cc1cc2cc(OCOc3ccc4c(c3)cc(CN(C)CC#C)n4C)ccc2n1C`, with 2.59%; and `COc1cccc(C=C2N=C(c3ccccc3)OC2=O)c1OC(C)=O`, with 0.25%.
Then `C#CCNc1ccc(Cl)nn1`, with 15.08%; and `C#CCN(C)Cc1cc2cc(OCCCCC3CCN(Cc4ccccc4)CC3)ccc2n1C`, with 10.12%; and `COc1ccc(C2c3c(nc4c(c3N)CCCC4)Oc3ccc4ccccc4c32)cc1OC` (stereo not given), with -20.58%.
Take `N#Cc1c(N)nc(N)c(C#N)c1-c1ccccc1`: the Inhibition amounted to 13.82%.
Take `CC1Cc2c(nc3c(c2N)CCCC3)NC1=O` (stereo not given): the Inhibition is given as 17.01%.
Then `CN(C)c1ccc(C(=NNC(=O)c2cc3ccccc3[nH]2)c2ccc(N(C)C)cc2)cc1`, with -1.36%; and `Cn1ccnc1C1c2ccc3ccccc3c2Oc2nc3c(c(N)c21)CCCCC3` (stereo not given), with 8.79%.
For the compound `CCOC(=O)c1c(C)[nH]c(=O)c(C#N)c1-c1ccccc1`, the Inhibition is 10.06%.
On to `N#Cc1cc2c(N)c3c(nc2nc1Cl)CCCC3`, for which the Inhibition was 24.47%.
In the case of `N#Cc1ccc(Br)cc1N`, the Inhibition was 26.43%.
Turning to `COc1[nH]c(=O)ccc1C#N`, the Inhibition is reported as 19.79%.
Turning to `C#CCNC.O=C(O)C(=O)O`, the Inhibition worked out at 9.05%.
For the compound `O=C1OC(c2ccccc2)=NC12CC2c1ccc([N+](=O)[O-])cc1` (stereo not given), the Inhibition amounted to 15.67%.
Turning to `C#CCN(C)Cc1cc2cc(OCCCCC3CCN(Cc4ccccc4)CC3)ccc2n1C.Cl`, the Inhibition is listed as 25.34%.
Then `N#Cc1c(-c2ccccc2)c2ccc3ccccc3c2oc1=O`, with 8.94%; and `O=C1OC(c2ccccc2)=NC1=Cc1ccccc1Cl`, with 11.08%; and `C#CCN1CCc2nc3nc(NC4CCN(Cc5ccccc5)CC4)c(C#N)cc3c(N)c2C1`, with 10.49%.
Then `COc1ccc(-c2cc(-c3cc4ccccc4nc3Cl)cc(=O)[nH]2)cc1`, with 10.14%; and `CCC(CC)NNC(=O)c1cc2ccccc2n1C`, with 9.15%; and `CC(=O)Oc1ccc(C=C2N=C(C)OC2=O)cc1`, with 7.96%.
